Measurements as given in PubChem BioAssay (EPA / NIEHS).
Records with an inconclusive call do not appear. Active and inactive are the calls of the source. The calls were made as follows: active = hit-call score of the fitted dose curve at least 0.9, where 1 is the maximum; inconclusive = response in the unintended direction; inactive = score below 0.9.

Assay: ACEA_AR_agonist_AUC_viability: ACEA Biosciences xCELLigence Real-Time Cell Analysis on Androgen Receptor Agonism for Viability (AID 2283775)
How it was run: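 22Rv1 cells; impedance growth kinetics; 8-pt 1:4 dilutions from 100 uM top final, ≤0.5% DMSO; n = 2; 80 h read; AUC viability, loss-of-signal vs DMSO.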

Question: With CC(=O)c1ccc(O)cc1 as the molecule, how does the outcome read?
Answer: inactive

Question: Which outcome does the source give for CCCCCCCCOC(=O)c1ccc(O)cc1 here?
Answer: inactive

Question: Which outcome does the source give for CCC(C)(CCCC(C)C)OC(C)=O (centres undefined) here?
Answer: inactive

Question: For CC(C)(C)C1CCC(O)CC1 (centres undefined), which outcome is on record?
Answer: inactive

Question: Which outcome does the source give for CN(C)C here?
Answer: inactive

Assay: ACEA_AR_antagonist_AUC_viability: ACEA Biosciences xCELLigence Real-Time Cell Analysis on Androgen Receptor Antagonism for Viability (AID 2283776);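 also: area under impedance growth curve at 80 h after dosing as viability; hits lower the growth signal relative to DMSO meaning cytotoxicity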
How it was run: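 22Rv1 human prostate cancer cells were seeded on electrode plates, monitored overnight, then exposed to eight 1:4 dilutions from 100 uM final. Impedance-based growth kinetics at 80 h gave an AUC viability endpoint normalized to DMSO.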

Question: Which outcome does the source give for O=S(=O)(O)c1cc(S(=O)(=O)O)c2c(N=Nc3ccccc3)c(O)ccc2c1 here?
Answer: inactive

Question: Which outcome does the source give for CC(O)CNCC(C)O (centres undefined) here?
Answer: inactive

Question: Which outcome does the source give for CC(=O)Nc1cc(S(=O)(=O)O)cc2cc(S(=O)(=O)O)c(N=Nc3ccccc3)c(O)c12 here?
Answer: inactive

Question: With CCCCCC(=O)O[C@]1(C(C)=O)CC[C@H]2[C@@H]3CCC4=CC(=O)CC[C@]4(C)[C@H]3CC[C@@]21C as the molecule, how does the AC50 read?
Answer: 0.416 µM (active)

Question: Which outcome does the source give for C=CC(O)CCCCC (centres undefined) here?
Answer: inactive

Question: With CCCCCCCC(=O)N(C)C as the molecule, how does the outcome read?
Answer: inactive

Question: Which outcome does the source give for CCC(=O)OC(C)(C)C1CC=C(C)CC1 (centres undefined) here?
Answer: inactive

Question: For CC(C)C(=O)c1ccccc1, which outcome is on record?
Answer: inactive

Question: With O=C(O)CS as the molecule, how does the outcome read?
Answer: inactive

Question: For CCCCCCCCCCCCOCCOS(=O)(=O)O, which outcome is on record?
Answer: inactive

Question: Which outcome does the source give for COc1ccccc1O here?
Answer: inactive

Question: With CCCO[Si](OCCC)(OCCC)OCCC as the molecule, how does the outcome read?
Answer: inactive

Question: With CC1COC(=O)O1 (centres undefined) as the molecule, how does the outcome read?
Answer: inactive

Question: Which outcome does the source give for CCCCCCC(C)O (centres undefined) here?
Answer: inactive

Question: Which outcome does the source give for CCC(C)(C)C1CCC(=O)CC1 here?
Answer: inactive

Question: For C1CCCNCC1, which outcome is on record?
Answer: inactive

Assay: ACEA_ER_AUC_viability: ACEA Biosciences xCELLigence Real-Time Cell Analysis on Estrogen Receptor Agonism for Viability (AID 2283782);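 also: hit means loss of impedance signal meaning reduced cell growth or viability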
How it was run: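 Viability endpoint: reduced impedance area under the curve relative to DMSO, recorded by real-time electrode sensing over ~80 h of continuous exposure. Duplicate plates of T47D in hormone-depleted medium; eight concentrations, 1:4 dilutions, 100 uM maximum.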

Question: Which outcome does the source give for CC(=O)CC(C)(C)C1CCCCC1 here?
Answer: inactive

Question: For O=S(=O)(O)CCCN1CCOCC1, which AC50 is on record?
Answer: 36.6 µM (active)

Question: For CN(C)CCCNCCCN(C)C, which AC50 is on record?
Answer: 50 µM (active)

Question: For CCOC(=O)C(=O)OCC, which outcome is on record?
Answer: inactive

Question: For CC(=O)c1ccc(O)cc1, which outcome is on record?
Answer: inactive

Question: Which AC50 does the source give for C=C(C)CCCC(C)CCO (centres undefined) here?
Answer: 50 µM (active)

Question: Which AC50 does the source give for CCCCCC(=O)O[C@]1(C(C)=O)CC[C@H]2[C@@H]3CCC4=CC(=O)CC[C@]4(C)[C@H]3CC[C@@]21C here?
Answer: 49.8 µM (active)

Question: Which AC50 does the source give for CCCCC/C=C\C=C\C(=O)OCC here?
Answer: 80.8 µM (active)

Question: Which AC50 does the source give for CCC(C)(C)c1cc(O)c(C(C)(C)CC)cc1O here?
Answer: 72.7 µM (active)

Question: With CCC(=O)OC(C)(C)C1CC=C(C)CC1 (centres undefined) as the molecule, how does the outcome read?
Answer: inactive

Question: For CCCCCCCCOC(=O)c1ccc(O)cc1, which AC50 is on record?
Answer: 24.7 µM (active)

Question: With CC(C)C(=O)c1ccccc1 as the molecule, how does the outcome read?
Answer: inactive

Question: Which outcome does the source give for O=C(O)CS here?
Answer: inactive

Question: With CCCCCCCCCCCCOCCOS(=O)(=O)O as the molecule, how does the AC50 read?
Answer: 84.1 µM (active)

Question: Which outcome does the source give for CCC(C)(CCCC(C)C)OC(C)=O (centres undefined) here?
Answer: inactive

Question: With O=C(O)c1cc(C(=O)O)c(C(=O)O)cc1C(=O)O as the molecule, how does the outcome read?
Answer: inactive

Question: With NC(=O)c1c(Cl)cccc1Cl as the molecule, how does the outcome read?
Answer: inactive

Question: For COc1ccc(C(C)=O)cc1, which outcome is on record?
Answer: inactive

Question: With CC(C)N1C(=O)c2ccccc2C1=O as the molecule, how does the outcome read?
Answer: inactive

Question: With CC=CC(=O)C1=C(C)C=CCC1(C)C as the molecule, how does the outcome read?
Answer: inactive

Question: For C=C1CC/C=C(\C)CC[C@@H]2[C@@H]1CC2(C)C, which outcome is on record?
Answer: inactive

Question: Which outcome does the source give for CC1COC(=O)O1 (centres undefined) here?
Answer: inactive

Question: With O=S1(=O)CC=CC1 as the molecule, how does the outcome read?
Answer: inactive

Question: For CC(C)(C)C1CCC(O)CC1 (centres undefined), which outcome is on record?
Answer: inactive

Question: For CC1(C)CC(N)CC(C)(CN)C1 (centres undefined), which outcome is on record?
Answer: inactive

Question: With O=C(C=Cc1ccccc1)OCCCc1ccccc1 as the molecule, how does the AC50 read?
Answer: 60 µM (active)

Question: For C=C/C(C)=C/C/C=C(\C)CCC=C(C)C, which AC50 is on record?
Answer: 89.9 µM (active)

Question: With CN(C)C as the molecule, how does the outcome read?
Answer: inactive
